# Assay outcomes from PubChem BioAssay.
# The full list was thinned out, with hits kept by preference.
# CD40 NFkB inh: CD40 pathway inhibition in BL2 cells; inhibition, % at 10 µM; 83,000 tested, 0.94% active; AID 1053188; BL2 NF-kB luciferase reporter, CD40L-induced, 4 h;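 active = mean inhibition of at least 50% with a set share of replicates also reaching that level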;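 also: 0% = neutral control wells and 100% = IKK inhibitor VII at 50 µM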
# * marks the source's active call; other numbers are inactive results; ! = not confirmed by another sample; [ ] = dose if it differs, or a comment.
SMILES,CD40 NFkB inh
CC(=O)N1C2CN(C)CC1C2c1ccc(Br)cc1 (stereo not drawn),-2
COC(=O)[C@@H]1[C@@H](CO)[C@@H]2Cn3c(ccc(-c4cccc(F)c4)c3=O)[C@H]1N2C(=O)CC1CC1,-9[25 µM]
COC(=O)[C@H]1[C@H](CO)[C@H]2Cn3c(ccc(C4=CCCCC4)c3=O)[C@@H]1N2CCc1ccccc1,9[25 µM]
COc1ccc2[nH]cc(CCN)c2c1,-4
Cc1ccc(OC(=O)N(C)C[C@@H]2OCc3ccccc3-c3c(n(C)c4ccccc34)C(=O)N([C@H](C)CO)C[C@@H]2C)cc1,-8[25 µM]
C/C=C/c1ccc(C2[C@@H]3CN(C(=O)C4CCOCC4)C[C@H]2N3)cc1 (stereo partly drawn),4[25 µM]
C[C@@H]1CN([C@@H](C)CO)C(=O)c2c(c3ccccc3n2C)-c2ccccc2CO[C@@H]1CN(C)C(=O)Oc1ccccc1,0
C[C@]12CC[C@@H](O)C[C@@H]1CC[C@@H]1[C@@H]2CC[C@]2(C)C(=O)CC[C@@H]12,12
NC(N)=N/N=C/c1cn(-c2ccccc2)nc1-c1cccs1,87*
O=C1NC2C(O)C(O)C(O)C(O)C2c2cc3c(c(O)c21)OCO3 (stereo not drawn),97*
O=C1Nc2cc(Cl)c(Cl)cc2N2CCNCC12 (stereo not drawn),-27[25 µM]
CC=Cc1ccc2n(c1=O)C[C@@H]1[C@@H](CO)[C@H](C(=O)OC)[C@H]2N1S(=O)(=O)c1ccccc1C (mixture of isomers),0[25 µM]
CN1[C@@H]2CN(S(C)(=O)=O)C[C@H]1C2c1ccc(Br)cc1 (stereo partly drawn),28*!
CC(C)NC(=O)N1CC2C(c3ccccc3)C(C1)N2C (stereo not drawn),0
COc1cc(C2c3cc4c(cc3CC3COC(=O)C32)OCO4)cc(OC)c1O (stereo not drawn),-45
O=C(O)[C@@H]1[C@@H](CO)[C@@H]2Cn3c(ccc(-c4ccncc4)c3=O)[C@H]1N2C(=O)C1CCCCC1,5
O=C(Cc1ccccn1)N1CCCCN2[C@H](CO)[C@@H](c3ccc(Br)cc3)[C@@H]2C1,1[25 µM]
COc1cc2cc(C(=O)N3CC(COS(C)(=O)=O)c4ccc(O)cc43)[nH]c2c(OC)c1OC (stereo not drawn),91*
OC[C@H]1[C@@H]2c3ccccc3NC[C@@H]2N1Cc1cccnc1,0[25 µM]
COc1ccc(OC(=O)N(C)C[C@@H]2OCc3ccccc3-c3c(n(C)c4ccccc34)C(=O)N([C@@H](C)CO)C[C@H]2C)cc1,38
CCCNC(=O)[C@@H]1[C@@H](CO)[C@@H]2Cn3c(cccc3=O)[C@@H]2N1C,-4
C/C=C/c1ccc(C2[C@H]3CNC[C@@H]2N3CC2CC2)cc1 (stereo partly drawn),-5[25 µM]
Cc1ccc(OC(=O)N(C)C[C@@H]2OCc3ccccc3-c3c(n(C)c4ccccc34)C(=O)N([C@@H](C)CO)C[C@H]2C)cc1,55*[25 µM]
CS(=O)(=O)N1C[C@@H]2C(c3ccccc3)[C@H](C1)N2CC1CC1 (stereo partly drawn),-6
O=C(O)[C@H]1[C@H](CO)[C@H]2Cn3c(ccc(-c4ccncc4)c3=O)[C@@H]1N2S(=O)(=O)c1ccccc1F,1[25 µM]
SMILES,CD40 NFkB inh
Cn1ncnc2c(=O)n(C)c(=O)nc1-2,86*
COc1ccccc1CN1[C@H](CO)[C@@H](c2ccccc2)C12CN(C(=O)Cc1ccccc1)C2,15[25 µM]
O=C(Cc1ccccn1)N1CCCCN2[C@H](CO)[C@H](c3ccc(Br)cc3)[C@H]2C1,-4[25 µM]
OC[C@@H]1Nc2ccc(C#Cc3cccnc3)cc2[C@H]2NCC[C@@H]12,6[25 µM]
CC1CCOC(=O)C=CC=CC(=O)OC2CC3OC4C5OC5(C)C(O)CC4(COC(=O)C1O)C2(C)C31CO1 (stereo not drawn),95*
Oc1ccc2c3c1OC1c4oc5ccccc5c4CC4(O)C(C2)N(CC2CC2)CCC314 (stereo not drawn),1[25 µM]
CC(=O)OC1C(=O)OCC23CCC4(C)OC4C2OC2CC(OC(=O)C=CC=CC(=O)OCCC1C)C3(C)C21CO1 (stereo not drawn),68*
Fc1ccc(CN2CC3NC(C2)C3c2ccc(Br)cc2)cc1 (stereo not drawn),4
C[C@@H]1CN([C@@H](C)CO)C(=O)CCCn2cc(nn2)CO[C@@H]1CN(C)C(=O)Oc1cccc2ccccc12,1[25 µM]
NC(=O)c1c(Br)n(C2OC(CO)C(O)C2O)c2ncnc(N)c12 (stereo not drawn),56*
FC(F)(F)CN1C[C@@H]2C(c3ccccc3)[C@H](C1)N2CC1CC1 (stereo partly drawn),3
COc1ccc(OC(=O)N(C)C[C@@H]2OCc3ccccc3-c3c(n(C)c4ccccc34)C(=O)N([C@H](C)CO)C[C@H]2C)cc1,13
CCCCC1C(=O)NC(=S)N(C)C1=O (stereo not drawn),33*
N#Cc1ccc(-c2ccc([C@H]3[C@@H](CO)N4CCCCN(C(=O)Cc5ccccc5)C[C@@H]34)cc2)cc1,17[25 µM]
COC(=O)[C@@H]1[C@@H](CO)[C@@H]2Cn3c(ccc(-c4ccccc4)c3=O)[C@H]1N2S(=O)(=O)c1ccccc1C,19[25 µM]
CC(C)NC(=O)N1[C@@H]2Cn3c(ccc(-c4cccc(C(=O)N(C)C)c4)c3=O)[C@H]1[C@@H](C(=O)O)[C@@H]2CO,4[25 µM]
CCNC(=O)[C@H]1O[C@@H](n2cnc3c(N)ncnc32)[C@H](O)[C@@H]1O,3
COc1cccc(CN2CC3(C2)[C@H](c2ccccc2)[C@H](CO)N3C(=O)Cc2ccccc2)c1,12[25 µM]
COC(=O)[C@H]1[C@H](CO)[C@H]2Cn3c(ccc(-c4cccc(C(=O)N(C)C)c4)c3=O)[C@@H]1N2C(=O)NC(C)C,-3[25 µM]
Cc1ccc(OC(=O)N(C)C[C@H]2OCc3ccccc3-c3c(n(C)c4ccccc34)C(=O)N([C@H](C)CO)C[C@@H]2C)cc1,21[25 µM]
O=C(C1CC1)N1C[C@@H]2N[C@H](C1)C2c1ccc(-c2cncnc2)cc1 (stereo partly drawn),-1
O=C(Cc1ccccc1)N1CCCCN2[C@@H](CO)[C@H](c3ccc(C#Cc4ccccc4)cc3)[C@@H]2C1,10
COc1ccc2[nH]c3c(c2c1)CCN=C3C,58*
C=CCN1[C@@H]2CN(C(C)=O)C[C@H]1C2c1ccccc1 (stereo partly drawn),-6
CN1[C@@H]2CN(S(C)(=O)=O)C[C@H]1C2c1ccccc1 (stereo partly drawn),4
O=C(Cc1ccccn1)N1CCCCN2[C@@H](CO)[C@@H](c3ccc(-c4ccccc4F)cc3)[C@@H]2C1,15[25 µM]
COC(=O)[C@H]1[C@H](CO)[C@H]2Cn3c(ccc(-c4ccccc4)c3=O)[C@@H]1N2S(=O)(=O)c1ccccc1C,-12[25 µM]
O=C(Cc1ccccn1)N1CCCCN2[C@H](CO)[C@H](c3ccc(Br)cc3)[C@@H]2C1,3[25 µM]
c1ccc(CC(c2ccccc2)N2CCCCC2)cc1 (stereo not drawn),-3[25 µM]
O=[N+]([O-])c1ccc(N2CCCCC2)c2ncccc12,-8
